FLuc modulator: firefly luciferase modulation, counter-screen for miR-21 project | purified FLuc, Km substrates, luminescence inhibition | 6.9% of 360,000 active | Potency, µM (top dose mostly 57.5 µM), for the others: at the highest dose activity change, negative = inhibition, actives largely listed as inhibitors | P08659;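 further: plate controls were vehicle for no effect and reference inhibitor for full effect; nearly all actives have a fitted effect of over 55% in size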
Target sequence (P08659 whole entry, looked up): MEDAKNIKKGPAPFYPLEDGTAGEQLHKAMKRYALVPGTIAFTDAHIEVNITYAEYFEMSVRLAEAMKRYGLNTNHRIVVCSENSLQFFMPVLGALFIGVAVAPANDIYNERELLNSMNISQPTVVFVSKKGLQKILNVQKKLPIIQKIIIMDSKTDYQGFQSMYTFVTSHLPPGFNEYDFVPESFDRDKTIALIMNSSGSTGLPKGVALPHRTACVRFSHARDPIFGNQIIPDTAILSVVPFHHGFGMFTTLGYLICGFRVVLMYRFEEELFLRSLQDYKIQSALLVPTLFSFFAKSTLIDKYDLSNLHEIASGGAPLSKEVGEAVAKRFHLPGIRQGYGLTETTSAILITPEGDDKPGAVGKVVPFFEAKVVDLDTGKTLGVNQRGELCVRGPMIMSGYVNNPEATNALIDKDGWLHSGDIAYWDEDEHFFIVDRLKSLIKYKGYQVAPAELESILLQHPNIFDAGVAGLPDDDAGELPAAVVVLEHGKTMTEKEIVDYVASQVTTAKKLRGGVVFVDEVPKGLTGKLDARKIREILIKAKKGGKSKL
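Biochemical qHTS of compounds, final roughly 60 µM downward over six points, against 10 nM purified firefly luciferase using Km concentrations of substrates (10 uM D-luciferin, 10 uM ATP) in Tris acetate pH 7.5 buffer; luminescence output.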
Rab9 prom act: activates the Rab9 promoter. Potency, µM (titrated, usually from 9.22 µM), inactives show top-dose activation, negative = inhibition, usual class: activators. 2.8% of 320,000 active. Huh7 Rab9 promoter-luciferase reporter, luminescence, 24 h; further: % of control where 0% means no effect; nearly all actives have a fitted effect of over 60% in size
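Steps: seed 1500 Huh7 Rab9-luc cells per well, rest 2 h at 37 °C; add compound in DMSO; incubate 24 h; add luciferase reagent, 10 min ambient; read luminescence.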
KinaseGlo FLuc: counter-screen: inhibitors of Kinase-Glo firefly luciferase | Q27757 | Potency, µM (highest dose often 38.3 µM), for the others: at the top dose activity change, negative = inhibition, actives largely listed as inhibitors | AID 1379 | 0.28% of 200,000 active | Kinase-Glo luciferase, ATP luminescence, 8 min; further: on the % scale 0 is the no-effect control and ±100 the full control effect; nearly all actives have a fitted effect of over 60% in size
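Substrate mix (final 50 mM imidazole pH 7.2, 50 mM KCl, 7 mM MgCl2, 10 uM ATP, 0.01% Tween 20, 0.05% BSA) plus pin-tool compound, then Kinase-Glo detection mix; 8 min ambient, luminescence read.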
ELG1 genotoxic: genotoxicity induction in ELG1-luciferase HEK293T cells; HEK293T ELG1-luciferase reporter, luminescence, 16 h; Potency, µM (doses to about 46 µM), for inactives: at the top dose activity change, positive = activation, usual class: activators; 1.3% of 330,000 active; AID 504466; further: % of control where 0% means no effect; nearly all actives have a fitted effect of over 60% in size
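Step 1: seed 2,000 HEK293T ELG1-luciferase cells per well. Step 2: add compound or DMSO, incubate 16 hr at 37 °C. Step 3: ONE-Glo, 30 min at room temperature, read luminescence.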
SMN2 splice up: increases expression of the SMN2 splice variant; HEK293 SMN2-luciferase splicing reporter, luminescence, 30-36 h; Potency, µM (titrated, usually from 46.1 µM), for the others: top-dose activity change, positive = activation, most hits filed as activators; 2.8% of 210,000 active; further: % of control where 0% means no effect; nearly all actives have a fitted effect of over 55% in size
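HEK293 cells carry an SMN2 minigene-luciferase reporter in which exon 7 inclusion puts luciferase in frame. Cells were seeded at 2000 cells/well, attached for 10-12 hours, then exposed to compounds for 30-36 hours at 37C before ONE-Glo luminescence.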
NPC1 promoter act: activates the NPC1 promoter; Huh7 NPC1 promoter luciferase reporter, 24 h; AID 485313; 2.4% of 320,000 active; Potency, µM (doses to about 9.22 µM), without a hit: top-dose activation, most hits filed as activators; further: % of control where 0% means no effect; nearly all actives have a fitted effect of over 60% in size
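Cells: Huh7 expressing luciferase under the NPC1 promoter, 1500/well. Seeded 2 h, compound added, incubated 24 h at 37 °C. Luciferase reagent, 10 min ambient, then luminescence.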
An asterisk follows results filed as active; u = inconclusive; x = no result shown; [ ] = dose if it differs, or a comment. Hits are enriched below; roughly 7.3% of the tested compounds scored in any of these assays. The call rests on the fitted dose curve; in most records, active means well fitted curve in the direction sought with a large enough effect; inconclusive means small, poorly fitted or top-dose-only effect, or another doubt; inactive means no such curve, though single readings can be large; an effect the other way counts as inactive or inconclusive. Potency means the concentration at half of the fitted maximal effect.

SMILES	FLuc modulator	Rab9 prom act	KinaseGlo FLuc	ELG1 genotoxic	SMN2 splice up	NPC1 promoter act
O=C(O)c1cccc(NC(=O)c2ccccc2NC(=O)c2ccco2)c1	u	-2.0%	x	0.9%	x	-4.6%
COc1ccc(/C=N/NC(=O)c2cc(-c3ccccc3)nc3ccccc23)c(C(=O)O)c1OC	7.57µM*	3.2%	x	3.3%	x	2.5%
CCCCN(C)CCCNC(=O)Cn1nc(CC)n2c(cc3sc(C)cc32)c1=O	-1.0%	x	x	x	-3.7%	x
O=C(CSc1nccn1Cc1ccccc1)NCc1ccco1	-20.7%	x	x	x	x	x
O=C(CSc1nnc(-c2ccco2)n1Cc1ccccc1)OC1CCCCC1	9.53µM*	3.16µM*	-5.4%	u	u	u
COc1ccc(NC(=O)Nc2cc(C(=O)NCc3ccc(C)cc3)ccc2N2CCCC2)cc1	2.1%	x	x	x	x	x
Cc1ccc(NC(=O)COC(=O)c2nn(-c3ccc(Cl)cc3)cc2O)cc1	x	x	x	10.8%	x	x
Cc1ccc(NC(=O)CSc2nncc3ccccc23)cc1	-24.7%	2.9%	x	-0.5%	x	-6.2%
O=C1c2ccccc2CN2C(=O)c3ccccc3CN12	-2.4%	10.8%	x	8.1%	x	-4.5%
c1csc(-c2nnc(-c3ccc(N4CCOCC4)cc3)o2)c1	1.2µM*	0.631µM*	8.8%	1.3µM*	1.26µM*	0.355µM*
Cc1ccc(-c2nc3ccccc3nc2Cl)cc1	u	-2.2%	4.0%	4.2%	15.2%	-2.1%
Cc1c(CCNC(=O)Cc2ccc(F)cc2)sc2nc(-c3ccc(F)cc3)nn12	-7.6%	x	x	x	x	x
N/C(CS(=O)(=O)c1ccccc1)=N\OC(=O)c1ccc(F)cc1	5.9%	5.7%	x	u	x	-0.7%
CC(=O)Nc1cc(C)c2nc(NC(C)=O)sc2c1	u	25.8%	x	u	x	24.0%
O=C1/C(=C/c2ccc([N+](=O)[O-])cc2)C=C(c2ccccc2)N1c1ccccc1	0.3%	0.5%	x	2.8%	x	2.1%
CCOc1cccc2cc(C(=O)Nc3nccs3)c(=O)oc12	2.39µM*	-1.1%	-6.1%	0.2%	-2.8%	2.3%
CCN(CC)S(=O)(=O)c1cccc(C(=O)N/N=C/c2ccccc2OCC(=O)O)c1	26.9µM*	-3.2%	3.9%	-0.6%	2.3%	-4.3%
COC(=O)c1noc(-c2ccc(OC)cc2)n1	u	0.5%	-7.6%	-0.7%	15.6%	0.4%
CCC(=O)Nc1ccc(NC(=O)c2ccc3c(c2)OCO3)cc1	-18.8%	-5.7%	10.3%	14.3%	-1.1%	-2.4%
O=C(NCc1ccco1)c1sc2ccccc2c1Cl	21.3µM*	u	1.0%	u	u	26.4%
O=C(CCCC(=O)OCC(=O)c1ccc(F)cc1)Nc1cc(C(F)(F)F)ccc1Cl	12µM*	-0.8%	-4.5%	1.7%	20.2%	1.6%
Cc1ccc(C(=O)COC(=O)c2cnccn2)cc1C	21.3µM*	1.1%	-1.9%	0.6%	6.4%	0.6%
CC(C)(C)NC(=S)NNC(=O)c1ccc2ncccc2c1	u	0.501µM*	0.7%	24.1%	14.1µM*	u
Clc1ccc(-c2ccc(SCc3ccccn3)nn2)cc1	u	3.16µM*	-1.2%	u	u	2.24µM*
Cc1ccc(NC(=O)CSc2nccn2Cc2ccco2)cc1	19µM*	4.47µM*	x	u	x	u
SMILES	FLuc modulator	Rab9 prom act	KinaseGlo FLuc	ELG1 genotoxic	SMN2 splice up	NPC1 promoter act
COc1ccc(OC)c(NC(=O)Nc2cccc3ccccc23)c1	3.9%	-1.9%	1.5%	6.1%	-17.1%	-1.7%
CC(C)Nc1oc(-c2cccc3ccccc23)nc1C#N	12µM*	u	10.8%	u	9.7%	-0.3%
Cn1c(=O)c(/C=C/c2ccccc2)nc2ccccc21	2.69µM*	3.55µM*	-3.1%	u	11.2µM*	u
CCOC(=O)C1CCN(C(=O)Cn2c(=O)oc3cc(S(=O)(=O)N4CCC(C)CC4)ccc32)CC1	-3.6%	x	x	x	-6.1%	x
CN(C)c1ccc(C(=N)c2ccc(N(C)C)cc2)cc1	x	x	x	x	13.0%	x
CC(=O)NNC(=O)c1sc(=S)n2c1[nH]c(=O)c1sccc12	19µM*	-3.6%	3.9%	-0.7%	3.9%	-3.8%
O=C(Nc1ccc(Cl)cc1)Nc1nc(-c2ccccc2O)cs1	-4.8%	1.7%	x	-0.1%	x	-1.6%
CCOc1ccc(C2=NC(c3ccncc3)=Nc3ccc(C)cc3N2)cc1OCC	-0.6%	x	x	x	12.4%	x
O=C(O)c1cccc(N2C(=O)/C(=C/c3ccc([N+](=O)[O-])cc3)C=C2c2ccccc2)c1	23.9µM*	6.6%	-7.0%	-4.1%	-15.0%	0.3%
CN(C)c1ccc(/C=N/NC(=O)c2ccc3nc[nH]c3c2)cc1	13.5µM*	17.8%	x	8.6%	x	3.4%
CCn1c(=O)n(-c2ccc3c(c2)OCO3)c2nc(-c3cc(OC)ccc3OC)nc(C(N)=O)c21	0.4%	x	x	x	-85.9%	x
Cc1ccccc1OCC(=O)Nc1ccc2c(c1)OCCO2	9.53µM*	2.82µM*	x	u	x	3.55µM*
CCOc1ccccc1NC(=O)COc1ccc(S(=O)(=O)NC2CCCCC2)cc1	8.49µM*	x	x	x	20.0%	x
COc1ccc(OC)c(NC(=O)COc2ccc3c(c2)CCC3)c1	-26.7%	-8.6%	x	1.1%	x	-2.3%
O=c1c2ccccc2nc(/C=C/c2cccc(Br)c2)n1CCCO	-15.6%	-4.2%	x	-8.4%	x	-8.0%
O=[N+]([O-])CC(=Nc1ccc(F)cc1)N/N=C\c1oc(O)c2ccccc12	15.1µM*	29.6%	x	6.9%	x	u
CCn1c(=N)n(CC(=O)c2ccc(Cl)c(Cl)c2)c2ccccc21	u	3.98µM*	x	15.1%	x	4.47µM*
COc1cccc(/C=C/C(=O)OCC(=O)c2ccc(C)c(C)c2)c1OC	u	-3.0%	x	0.3%	x	0.6%
Cc1ccc2c(c1)c1c(c(=O)n(-c3ccccc3C)c(=O)n1CC(=O)NCCC1=CCCCC1)n2C	-10.6%	x	x	x	x	x
COc1ccc(-c2nnc(NC(=O)C3CCCO3)s2)cc1 (stereo unspecified)	12µM*	3.98µM*	-6.6%	u	23.6%	2.51µM*
O=C(CC1N=C2c3ccccc3N=C(SCC(=O)Nc3ccccc3F)N2C1=O)NCc1ccc2c(c1)OCO2 (stereo unspecified)	-10.7%	x	x	x	4.9%	x
CCCCCC(=O)Nc1ccc2ccccc2c1	13.5µM*	u	3.7%	u	u	u
C[N+](C)([O-])CCC=C1c2ccccc2CCc2ccccc21	x	x	-3.0%[7.66 µM]	x	-9.1%[9.22 µM]	x
COc1ccc(C(=O)COC(=O)c2ccccc2O)c(OC)c1	6.01µM*	3.55µM*	x	u	x	u
COCCNC(=O)c1ccccc1NC(=O)c1nsc2ccccc12	19µM*	x	x	x	x	x

Source: PubChem BioAssay
